From PubChem BioAssay
KCNQ2 pot = potentiators of rat KCNQ2 potassium channel; O88943; B-score at 10 µM; CHO-K1 KCNQ2, FluxOR thallium flux fluorescence; active compounds read high; 310,000 tested, 0.54% active; AID 2239;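 active = fluorescence ratio B-score at least 3 SD of library B-scores, with initial fluorescence B-score within 3 of them, cut at about 5.3 in these data; same plate scores as AID 2156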;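 also: B-score of peak minus minimum over baseline fluorescence ratio after K+ and Tl+ stimulus; positive B-score means potentiation of KCNQ2 with more thallium influx and brighter signal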
KCNQ2 block = inhibitors of rat KCNQ2 potassium channel; O88943; 310,000 tested, 1.1% active; CHO-K1 KCNQ2, FluxOR thallium flux, 20 min; active compounds read low; B-score at 10 µM;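 active = fluorescence ratio B-score at most minus 3 library SDs, with starting brightness B-score within 2 library SDs, cut at about -5.5 in these data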
Kir21 conf inh = confirmation of mouse Kir2.1 potassium channel inhibitors. shares compounds with KCNQ2 pot. Tl flux remaining, % of negative control (active compounds read low), % at 10 µM. AID 2032. Kir2.1-expressing cells, FluxOR thallium flux fluorescence; active compounds read low. 2,300 tested, 41% active;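 active = Primary-screen hit whose thallium flux fell at least 3 control SD below untreated wells in both duplicates, with normal baseline fluorescence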
Target sequence (P35561 whole entry, looked up): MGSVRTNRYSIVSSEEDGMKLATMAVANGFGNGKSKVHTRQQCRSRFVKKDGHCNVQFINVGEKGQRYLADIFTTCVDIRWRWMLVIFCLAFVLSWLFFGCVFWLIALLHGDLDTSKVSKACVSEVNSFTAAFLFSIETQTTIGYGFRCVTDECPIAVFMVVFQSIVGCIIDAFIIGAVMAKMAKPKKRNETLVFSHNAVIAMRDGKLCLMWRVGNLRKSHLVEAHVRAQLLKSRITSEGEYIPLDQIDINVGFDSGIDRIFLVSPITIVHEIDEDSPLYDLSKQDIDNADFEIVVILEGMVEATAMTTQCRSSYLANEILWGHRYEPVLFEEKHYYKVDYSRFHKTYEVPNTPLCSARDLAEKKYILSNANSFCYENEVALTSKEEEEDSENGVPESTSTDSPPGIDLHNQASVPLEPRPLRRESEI
HEK293 Tl flux = counter-screen for Kir2.1 inhibitors: effect in parental HEK293 cells | FluxOR signal as % of negative control (100 = no effect), % at 10 µM | AID 2105 | FluxOR thallium flux fluorescence; 0% = unstimulated blank wells | 2,300 tested, 19% active | shares compounds with KCNQ2 pot;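 active = dye signal at least 3 control SD above or below untreated wells in both duplicates, raw fluorescence within 3, either direction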;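 also: percent is based on the flux ratio of peak minus minimum fluorescence over baseline F0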
CHO-K1 ctr = counter-screen for KCNQ2 potentiators: effect in parental CHO-K1 cells. shares compounds with KCNQ2 pot. FluxOR thallium flux fluorescence; zero = vehicle mean+3SD, 100% = vehicle-minus-blank window. activity increase over 3SD of controls, % at 10 µM. 1,200 tested, 43% active. AID 2282;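 active = signal rise of at least 3 SD above the untreated control mean, in both duplicate wells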;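 also: counter screen of KCNQ2 potentiator hits so any rise reflects channel-independent effects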
KCNQ1 sel pot = human KCNQ1 counter-target activity of KCNQ2 potentiators; AID 2283; CHO KCNQ1 stable, FluxOR thallium flux fluorescence; beyond 3SD, as % of vehicle-control signal; shares compounds with KCNQ2 pot; activation over 3SD threshold, % at 10 µM; 1,200 tested, 28% active;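 active = fluorescence ratio rise of at least 3 SD of vehicle wells above their mean, in both replicate wells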
KCNQ2 pot conf = confirmation of rat KCNQ2 potassium channel potentiators. shares compounds with KCNQ2 pot. CHO-KCNQ2 cells, FluxOR thallium flux fluorescence. potentiation, less the hit threshold, % at 10 µM. 1,200 tested, 68% active. AID 2287;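 active = fluorescence ratio rising 3 SD or more over the vehicle control mean in both replicates, plus primary screen hit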;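 also: peak minus minimum thallium fluorescence divided by baseline after K/Tl stimulus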
Kir21 spec = tests whether KCNQ2 potentiators also affect mouse Kir2.1; activity over 3SD threshold, % at 10 µM; 1,200 tested, 2% active; shares compounds with KCNQ2 pot; HEK293 Kir2.1, FluxOR thallium flux fluorescence;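 active = fluorescence ratio rise of at least 3 SD above the vehicle-control mean, seen in both replicates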
KCNQ2 W236L MoA = rat KCNQ2 W236L mutant potentiation by KCNQ2 potentiators | shares compounds with KCNQ2 pot | CHO KCNQ2-W236L, automated patch clamp current | current increase over 3SD of negative controls (%), active compounds read high, % at 25 µM | 940 tested, 10% active | AID 2558;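 active = current increase at least 3 SD of the untreated controls above them in both duplicate recordings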
Numbers stand for hits. Only some compounds are listed: those with a hit (about 1.6% of all), similar ones and a draw of the others.

Screening COc1ccc(C(=O)Nn2c(C)nc3ccccc3c2=O)cc1OC returned KCNQ2 block inactive.
Cc1ccc(C(=O)Nc2nc(C(C)(C)C)cs2)s1 was read as KCNQ2 pot 6.64, KCNQ2 block inactive, Kir21 conf inh inactive, HEK293 Tl flux inactive, CHO-K1 ctr 18.3, KCNQ1 sel pot inactive, KCNQ2 pot conf inactive, Kir21 spec inactive and KCNQ2 W236L MoA inactive.
For O=C(NCc1ccc(F)cc1)Nc1cccc(Cl)c1 the results were KCNQ2 pot 5.84, KCNQ2 block inactive, Kir21 conf inh inactive, HEK293 Tl flux inactive, CHO-K1 ctr 87.3, KCNQ1 sel pot 54.3, KCNQ2 pot conf 12.7, Kir21 spec inactive and KCNQ2 W236L MoA inactive.
O=C(Nc1cnn(C23CC4CC(CC(C4)C2)C3)c1)c1cc(-c2ccccc2)on1 was read as KCNQ2 pot inactive and KCNQ2 block inactive.
Screening N#Cc1c(C(F)(F)F)cc(-c2ccc(F)cc2)[nH]c1=O returned KCNQ2 pot inactive and KCNQ2 block inactive.
`CCN(CC)C(=O)Cn1cc(C(=O)C(=O)N2CCN(c3ccc([N+](=O)[O-])cc3)CC2)c2ccccc21` gave KCNQ2 block inactive.
For COc1cc2[nH]c(C(=O)NCc3ccccc3)cc2c(OC)c1OC the results were KCNQ2 block inactive, Kir21 conf inh inactive and HEK293 Tl flux inactive.
`Cc1ccc(Nc2nc(-c3cccs3)cs2)nc1` gave KCNQ2 pot inactive, KCNQ2 block inactive, Kir21 conf inh inactive and HEK293 Tl flux inactive.
CCC(=O)N1CCN=C1SCc1cccc(C(F)(F)F)c1 was read as KCNQ2 pot inactive and KCNQ2 block inactive.
For Cc1ccc(Nc2nc(-c3ccccc3)cs2)nc1 the results were KCNQ2 pot inactive and KCNQ2 block inactive.
CCc1ccc(-c2nc(CN3CCC(C(=O)NCc4ccccc4OC)CC3)c(C)o2)cc1 was read as KCNQ2 block inactive.
Screening O=[N+]([O-])c1c(Nc2ccccc2O)cc(Cl)c2nonc12 returned KCNQ2 pot inactive, KCNQ2 block -15.9, Kir21 conf inh 71.0% and HEK293 Tl flux 46.0%.
`Cc1ccc(C(C)NC(=O)c2cccs2)cc1C` (configuration not stated) gave KCNQ2 pot 8.5, KCNQ2 block inactive, Kir21 conf inh inactive, HEK293 Tl flux inactive, CHO-K1 ctr inactive, KCNQ1 sel pot 13, KCNQ2 pot conf 2.3, Kir21 spec inactive and KCNQ2 W236L MoA inactive.
Screening Cc1nonc1OCCNC(=O)C12CC3CC(CC(C3)C1)C2 returned KCNQ2 pot 13, KCNQ2 block inactive, Kir21 conf inh inactive, HEK293 Tl flux 74%, CHO-K1 ctr 74, KCNQ1 sel pot inactive, KCNQ2 pot conf inactive and Kir21 spec inactive.
CCOc1cc(/C=N/NS(=O)(=O)c2ccccc2)ccc1OS(=O)(=O)c1ccc(C)cc1 was read as KCNQ2 block inactive.
COc1ccccc1CN1CCCC(CNC(=O)c2cccc3ccccc23)C1 (configuration not stated) was read as KCNQ2 block inactive.
Screening COc1ccc(F)cc1S(=O)(=O)n1nc(C)cc1C returned KCNQ2 pot inactive and KCNQ2 block inactive.
Screening CNc1nc(SC)n(C)c(=O)c1N=O returned KCNQ2 block inactive.
